The term AC50 denotes the midpoint of the concentration-response curve, whichever way the signal moves.

Calls of active or inactive are those of the source. How the source made its calls: active means hit-call score of the fitted dose curve at least 0.9, where 1 is the maximum; inactive means score below 0.9.

A short description of experiment [1]: ATG_GRE_CIS: Attagene CIS-FACTORIAL HepG2 Assay for human Glucocorticoid Response Elements (GRE) (AID 2282947). The following applies: HepG2 GRE cis-reporter, Attagene multiplex mRNA; actives raise or lower the signal. The gist of the method:
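Endogenous transcription factor activity is read through cis-element reporter constructs transiently transfected into HepG2 cells. After 24 h treatment, labelled RT-PCR products are resolved by capillary electrophoresis; DMSO sets baseline for bidirectional curve fitting.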

The nature of experiment [2]: ATG_ISRE_CIS: Attagene CIS-FACTORIAL HepG2 Assay for human Interferon Regulatory Factor 1 (IRF1) binding to an Interferon-Stimulated Response Element (ISRE) (AID 2282948). The note with it: HepG2 ISRE cis-reporter (Attagene), mRNA transcription readout; actives raise or lower the signal. The essentials:
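Cell-based cis-reporter assay; HepG2; 24 h exposure; reporter mRNA by RT-PCR plus capillary electrophoresis fluorescence; activity in either direction scored relative to DMSO.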

The nature of experiment [3]: ATG_M_06_CIS: Attagene CIS-FACTORIAL HepG2 Assay for M06 Transcription Factor (Internal Marker) (AID 2282950). The following applies: HepG2 Attagene CIS-FACTORIAL M06 internal marker reporter; actives raise or lower the signal. The gist of the method: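 Internal background marker within multiplexed cis-reporter HepG2 system. Cells transiently transfected, dosed 24 h; reporter mRNA measured by RT-PCR, HpaI digestion and capillary electrophoresis. Bidirectional fit relative to DMSO.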

The target in experiment [4] is Hypoxia-inducible factor 1-alpha (Homo sapiens) (UniProt Q16665). Kind of experiment: ATG_HIF1a_CIS: Attagene CIS-FACTORIAL HepG2 Assay for human Hypoxia Inducible Factor 1 (HIF1A) (AID 2282951). The note with it: HepG2 Attagene cis-factorial HIF1a reporter transcription; actives raise or lower the signal. The essentials: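 RT-PCR/capillary electrophoresis fluorescence readout of reporter transcripts from endogenous-TF-driven cis elements in transfected HepG2 cells, 24 h exposure; activity fitted in both directions against DMSO controls.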
Chain of Hypoxia-inducible factor 1-alpha (Homo sapiens) (Q16665 whole entry, looked up): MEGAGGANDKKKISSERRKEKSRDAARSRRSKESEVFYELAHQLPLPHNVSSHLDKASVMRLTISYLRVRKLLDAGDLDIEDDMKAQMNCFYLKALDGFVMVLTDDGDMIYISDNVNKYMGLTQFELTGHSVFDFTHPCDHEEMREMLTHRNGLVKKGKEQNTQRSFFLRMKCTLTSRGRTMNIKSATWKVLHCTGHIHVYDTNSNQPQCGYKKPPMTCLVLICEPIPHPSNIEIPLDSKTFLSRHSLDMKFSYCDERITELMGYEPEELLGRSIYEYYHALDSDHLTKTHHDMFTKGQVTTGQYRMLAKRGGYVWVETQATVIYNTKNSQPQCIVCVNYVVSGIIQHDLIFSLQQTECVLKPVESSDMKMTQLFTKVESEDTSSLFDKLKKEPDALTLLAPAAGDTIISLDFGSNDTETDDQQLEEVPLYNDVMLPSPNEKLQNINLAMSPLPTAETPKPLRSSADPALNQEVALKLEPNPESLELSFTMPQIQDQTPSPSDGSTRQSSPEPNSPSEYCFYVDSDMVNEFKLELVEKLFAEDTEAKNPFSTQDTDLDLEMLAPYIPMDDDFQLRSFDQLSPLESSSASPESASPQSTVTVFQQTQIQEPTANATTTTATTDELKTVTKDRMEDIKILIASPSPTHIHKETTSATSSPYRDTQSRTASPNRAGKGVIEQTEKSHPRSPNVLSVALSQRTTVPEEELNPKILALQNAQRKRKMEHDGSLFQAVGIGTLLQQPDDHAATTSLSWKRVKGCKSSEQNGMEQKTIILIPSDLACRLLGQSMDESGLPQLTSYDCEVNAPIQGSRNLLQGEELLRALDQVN

Experiment [5] addresses Hepatocyte nuclear factor 6 (Homo sapiens) (UniProt Q9UBC0). Kind of experiment: ATG_HNF6_CIS: Attagene CIS-FACTORIAL HepG2 Assay for human Hepatocyte Nuclear Factor 6 (HNF6) (AID 2282952). The following applies: HepG2 Attagene cis-factorial HNF6 reporter transcription; actives raise or lower the signal. The essentials:
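Multiplexed mRNA reporter assay in transfected HepG2; 24 h dosing; RT-PCR plus capillary electrophoresis fluorescence; DMSO-referenced bidirectional curve fitting.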

The target in experiment [6] is Heat shock factor protein 1 (Homo sapiens) (UniProt Q00613). Kind of experiment: ATG_HSE_CIS: Attagene CIS-FACTORIAL HepG2 Assay for human Heat Shock Transcription Factor 1 (HSE) (AID 2282953). The note with it: HepG2 HSE cis-reporter, Attagene RNA transcription; actives raise or lower the signal. The essentials: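 HepG2 cells transfected with cis-promoter reporter units sensing endogenous transcription factor activity; reporter mRNA quantified 24 h post-dose by RT-PCR and capillary electrophoresis of 6-FAM-labelled products. Bidirectional fitting against DMSO.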
Chain of Heat shock factor protein 1 (Homo sapiens) (Q00613 whole entry, looked up): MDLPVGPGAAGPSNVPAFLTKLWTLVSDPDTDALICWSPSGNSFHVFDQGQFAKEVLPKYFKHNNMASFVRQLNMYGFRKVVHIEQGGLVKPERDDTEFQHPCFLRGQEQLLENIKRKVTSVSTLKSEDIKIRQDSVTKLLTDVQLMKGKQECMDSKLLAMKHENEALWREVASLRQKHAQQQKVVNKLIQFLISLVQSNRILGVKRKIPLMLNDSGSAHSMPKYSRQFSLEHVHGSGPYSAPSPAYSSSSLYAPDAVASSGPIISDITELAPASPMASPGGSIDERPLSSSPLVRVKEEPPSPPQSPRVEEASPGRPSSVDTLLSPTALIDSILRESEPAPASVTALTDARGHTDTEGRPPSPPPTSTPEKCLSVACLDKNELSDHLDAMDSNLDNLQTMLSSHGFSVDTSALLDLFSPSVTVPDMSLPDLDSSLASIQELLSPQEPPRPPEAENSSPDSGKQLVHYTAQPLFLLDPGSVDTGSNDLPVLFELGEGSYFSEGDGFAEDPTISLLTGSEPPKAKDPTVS

Experiment [7] deals with Paired box protein Pax-6 (Homo sapiens) (UniProt P26367). Description: ATG_Pax6_CIS: Attagene CIS-FACTORIAL HepG2 Assay for human Paired Box 6 (PAX6) (AID 2282956). The following applies: HepG2 CIS-FACTORIAL PAX6 reporter transcription, RNA readout; actives raise or lower the signal. The essentials: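 Multiplexed cis-reporter HepG2 system; 24 h treatment; reporter mRNA read by RT-PCR/CE fluorescence; bidirectional fit vs DMSO.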
Chain of Paired box protein Pax-6 (Homo sapiens) (P26367 whole entry, looked up): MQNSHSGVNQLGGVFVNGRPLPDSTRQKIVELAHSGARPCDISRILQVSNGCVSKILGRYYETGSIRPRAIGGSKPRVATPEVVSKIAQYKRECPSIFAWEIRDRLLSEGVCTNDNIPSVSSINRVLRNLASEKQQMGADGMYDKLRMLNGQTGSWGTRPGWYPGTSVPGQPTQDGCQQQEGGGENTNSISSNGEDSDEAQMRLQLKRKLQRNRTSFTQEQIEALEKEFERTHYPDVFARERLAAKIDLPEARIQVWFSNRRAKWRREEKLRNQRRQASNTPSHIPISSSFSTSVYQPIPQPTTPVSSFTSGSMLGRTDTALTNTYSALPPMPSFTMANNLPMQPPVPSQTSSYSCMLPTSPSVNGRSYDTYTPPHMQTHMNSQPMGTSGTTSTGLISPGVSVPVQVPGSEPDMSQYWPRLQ

Experiment [8] in a line: ATG_PXRE_CIS: Attagene CIS-FACTORIAL HepG2 Assay for human Pregnane X Receptor Element (PXRE) (AID 2282957). The note with it: HepG2 Attagene CIS-FACTORIAL PXRE reporter, mRNA; actives raise or lower the signal. The gist of the method:
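Cells: HepG2, transiently transfected reporter units under cis promoter control. Exposure: 24 h. Detection: reporter mRNA via RT-PCR/CE fluorescence; bidirectional fitting, DMSO-referenced.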

Experiment [9] is described as follows: ATG_PPRE_CIS: Attagene CIS-FACTORIAL HepG2 Assay for human Peroxisome Proliferator-activated Response Element (PPRE) (AID 2282958). The following applies: HepG2 PPRE cis-element reporter, Attagene transcription factor profiling; actives raise or lower the signal. The gist of the method:
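Read-out: fluorescent reporter mRNA fragments resolved by capillary electrophoresis after RT-PCR. HepG2 cells carried transiently transfected PPRE-driven cis reporter constructs and were dosed for 24 h; gain or loss of signal fitted relative to DMSO.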

The nature of experiment [10]: ATG_RORE_CIS: Attagene CIS-FACTORIAL HepG2 Assay for human RAR-related Orphan Receptor Element (RORE) (AID 2282959). The following applies: HepG2 Attagene cis-factorial RORE reporter, mRNA; actives raise or lower the signal. The essentials:
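Readout: fluorescent reporter mRNA by RT-PCR plus capillary electrophoresis, 24 h after dosing transfected HepG2 cells. Endogenous transcription factor activity on a cis promoter element is measured. Gain or loss of signal fitted against DMSO.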

The nature of experiment [11]: ATG_Sox_CIS: Attagene CIS-FACTORIAL HepG2 Assay for human SRY-box transcription factor (SOX) (AID 2282960). The note with it: HepG2 Attagene cis-factorial SOX reporter, mRNA; actives raise or lower the signal. The gist of the method: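 Read-out: fluorescent RT-PCR products of SOX1-linked reporter transcripts resolved by capillary electrophoresis, fitted bidirectionally against DMSO. Transiently transfected HepG2 cells, 24 h after chemical exposure, endogenous transcription factor activity.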

Experiment [12] has as its target Transcription factor Sp1 (Homo sapiens) (UniProt P08047). Kind of experiment: ATG_Sp1_CIS: Attagene CIS-FACTORIAL HepG2 Assay for human Specificity Protein 1 (Sp1) (AID 2282961). The note with it: HepG2 Sp1 cis-reporter transcription, actives raise or lower the signal. The essentials:
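Read-out: fluorescence of 6-FAM-labeled, HpaI-digested RT-PCR products separated by capillary electrophoresis. HepG2 cells carried transfected cis-element reporter units and were exposed to chemicals for 24 h; gain or loss of signal fitted relative to DMSO.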

A short description of experiment [13]: ATG_SREBP_CIS: Attagene CIS-FACTORIAL HepG2 Assay for human Sterol Regulatory Element Binding (SREBP) (AID 2282962). The following applies: HepG2 Attagene cis-factorial SREBP reporter, mRNA; actives raise or lower the signal. The essentials:
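mRNA induction of transfected cis-promoter reporters in HepG2 cells, 24 h post-dose. Detection: RT-PCR with 6-FAM-labelled products, HpaI digest, capillary electrophoresis. DMSO served as negative control and baseline.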

Experiment [14] has as its target Signal transducer and activator of transcription 3 (Homo sapiens) (UniProt P40763). Description: ATG_STAT3_CIS: Attagene CIS-FACTORIAL HepG2 Assay for human Signal Transducer and Activator of Transcription 3 (STAT3) (AID 2282963). The note with it: HepG2, Attagene cis-factorial STAT3 reporter transcription; actives raise or lower the signal. The gist of the method:
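Values derive from bidirectional fits relative to DMSO of reporter mRNA levels, measured by RT-PCR with capillary electrophoresis, in HepG2 cells carrying transiently transfected cis-regulated reporter units and exposed 24 h.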

Experiment [15] in a line: ATG_TA_CIS: Attagene CIS-FACTORIAL HepG2 Assay for human TA Basal Promoter (AID 2282964). The following applies: HepG2 Attagene CIS-factorial TA basal promoter reporter; actives raise or lower the signal. The essentials: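 HepG2 cells transiently transfected with multiple reporter units under cis promoter elements, reporting endogenous transcription factor activity; this endpoint tracks the TA basal promoter as background control. Reporter mRNA after 24 h dosing measured by RT-PCR/capillary electrophoresis; bidirectional fits versus DMSO.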

The nature of experiment [16]: ATG_TCF_b_cat_CIS: Attagene CIS-FACTORIAL HepG2 Assay for human T-Cell-Factor with beta-catenin (TCF/b-cat) (AID 2282965). The following applies: HepG2 TCF/beta-catenin cis-reporter transcription, actives raise or lower the signal. The essentials:
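HepG2, transient MRTU transfection, cis-element-driven reporters (endogenous TFs). 24 h compound exposure. Readout: reporter mRNA by RT-PCR + 6-FAM primer extension, HpaI digest, capillary electrophoresis. Gain/loss fit vs DMSO baseline.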

Experiment [17] is described as follows: ATG_MRE_CIS: Attagene CIS-FACTORIAL HepG2 Assay for human Metal Responsive Element (MRE) (AID 2282954). The note with it: HepG2 MRE cis-reporter transcription, Attagene multiplex; actives raise or lower the signal. The essentials:
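Fluorescent reporter fragments separated by capillary electrophoresis give mRNA induction for the MRE unit after 24 h treatment of transfected HepG2 cells. Endogenous transcription-factor activity is read; DMSO serves as negative control and baseline.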

A short description of experiment [18]: ATG_M_32_CIS: Attagene CIS-FACTORIAL HepG2 Assay for M32 Transcription Factor (Internal Marker) (AID 2282949).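 Further: background control marker of the multiplexed CIS panel rather than a real target.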 The following applies: HepG2 Attagene cis-factorial M32 reporter, mRNA; actives raise or lower the signal. The gist of the method:
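Internal background marker read-out: RT-PCR/capillary electrophoresis fluorescence of reporter transcripts from transiently transfected HepG2 cells after 24 h chemical exposure. Activity fitted bidirectionally relative to DMSO negative control.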

Experiment [19] is described as follows: ATG_PBREM_CIS: Attagene CIS-FACTORIAL HepG2 Assay for human Phenobarbital-responsive Enhancer Module (PBREM) (AID 2282955). The note with it: HepG2 PBREM cis-reporter, Attagene multiplexed transcription; actives raise or lower the signal. The gist of the method: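 Reporter mRNA read by RT-PCR, 6-FAM primer extension, HpaI digestion and capillary electrophoresis. Transfected HepG2 cells, 24 h compound exposure. Gain or loss of signal fitted bidirectionally relative to DMSO baseline.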

Chain of Hepatocyte nuclear factor 6 (Homo sapiens) (Q9UBC0 whole entry, looked up): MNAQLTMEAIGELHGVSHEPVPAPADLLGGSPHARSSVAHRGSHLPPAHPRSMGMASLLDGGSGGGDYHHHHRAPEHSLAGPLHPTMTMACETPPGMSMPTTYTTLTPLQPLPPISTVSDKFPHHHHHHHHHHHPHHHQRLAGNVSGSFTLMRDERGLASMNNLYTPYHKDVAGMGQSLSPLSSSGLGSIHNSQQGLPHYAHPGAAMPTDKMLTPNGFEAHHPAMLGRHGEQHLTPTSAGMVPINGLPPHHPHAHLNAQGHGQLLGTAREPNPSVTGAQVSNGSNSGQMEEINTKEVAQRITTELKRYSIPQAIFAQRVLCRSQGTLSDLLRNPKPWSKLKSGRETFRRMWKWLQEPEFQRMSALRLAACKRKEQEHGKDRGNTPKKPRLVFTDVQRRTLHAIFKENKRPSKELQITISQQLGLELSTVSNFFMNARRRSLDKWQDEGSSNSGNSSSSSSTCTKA
Chain of Transcription factor Sp1 (Homo sapiens) (P08047 whole entry, looked up): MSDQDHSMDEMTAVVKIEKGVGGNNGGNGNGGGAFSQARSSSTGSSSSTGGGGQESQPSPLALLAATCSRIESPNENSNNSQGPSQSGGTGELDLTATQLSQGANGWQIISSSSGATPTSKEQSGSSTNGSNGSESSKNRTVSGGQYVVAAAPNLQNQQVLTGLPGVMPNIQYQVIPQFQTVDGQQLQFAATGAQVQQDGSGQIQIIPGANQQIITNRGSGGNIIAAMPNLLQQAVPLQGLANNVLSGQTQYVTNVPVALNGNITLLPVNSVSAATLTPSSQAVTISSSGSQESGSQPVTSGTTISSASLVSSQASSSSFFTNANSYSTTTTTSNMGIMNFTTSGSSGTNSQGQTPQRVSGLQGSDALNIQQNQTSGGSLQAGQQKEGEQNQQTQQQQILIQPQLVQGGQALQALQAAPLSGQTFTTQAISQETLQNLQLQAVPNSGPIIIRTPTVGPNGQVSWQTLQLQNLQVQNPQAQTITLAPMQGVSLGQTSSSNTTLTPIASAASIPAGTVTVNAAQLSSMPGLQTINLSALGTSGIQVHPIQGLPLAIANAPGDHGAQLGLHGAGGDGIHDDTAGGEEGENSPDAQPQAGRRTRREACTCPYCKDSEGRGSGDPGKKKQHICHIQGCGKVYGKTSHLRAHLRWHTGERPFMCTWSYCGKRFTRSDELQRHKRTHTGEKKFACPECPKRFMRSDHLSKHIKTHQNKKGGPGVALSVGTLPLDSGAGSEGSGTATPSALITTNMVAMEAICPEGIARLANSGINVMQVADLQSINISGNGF
Chain of Signal transducer and activator of transcription 3 (Homo sapiens) (P40763 whole entry, looked up): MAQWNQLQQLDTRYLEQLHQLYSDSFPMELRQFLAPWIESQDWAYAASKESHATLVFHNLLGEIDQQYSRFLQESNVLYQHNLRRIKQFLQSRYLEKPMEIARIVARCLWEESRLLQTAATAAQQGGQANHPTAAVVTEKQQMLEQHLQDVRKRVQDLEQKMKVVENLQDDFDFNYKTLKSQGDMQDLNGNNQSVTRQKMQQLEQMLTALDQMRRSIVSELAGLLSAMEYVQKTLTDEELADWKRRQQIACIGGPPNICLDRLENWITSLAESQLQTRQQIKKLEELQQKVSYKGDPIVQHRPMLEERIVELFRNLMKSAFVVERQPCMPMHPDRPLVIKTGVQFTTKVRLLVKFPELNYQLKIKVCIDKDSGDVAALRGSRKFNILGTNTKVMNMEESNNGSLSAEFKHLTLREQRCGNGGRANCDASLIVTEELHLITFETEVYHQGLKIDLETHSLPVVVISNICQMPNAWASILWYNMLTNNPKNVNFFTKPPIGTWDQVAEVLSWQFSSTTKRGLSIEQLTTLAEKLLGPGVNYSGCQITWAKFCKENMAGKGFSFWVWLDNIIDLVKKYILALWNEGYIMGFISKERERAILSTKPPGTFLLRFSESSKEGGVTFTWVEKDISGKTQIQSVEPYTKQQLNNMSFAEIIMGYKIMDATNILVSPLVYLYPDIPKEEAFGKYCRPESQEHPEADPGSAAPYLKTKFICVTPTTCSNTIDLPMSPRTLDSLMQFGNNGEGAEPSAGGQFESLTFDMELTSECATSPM

For the molecule `C=CC(=O)OCC(O)COc1ccccc1` (stereo not given), the AC50 is 67.3 µM (active) in experiment [1]; 27.4 µM (active) in [2]; 134 µM (active) in experiment [6]; 41.2 µM (active) in experiment [7]; 26.3 µM (active) in experiment [11]. The molecule was called inactive in experiment [3], in experiment [4], in experiment [5], in experiment [8], in experiment [9] and in experiment [10]. Besides, the call in [12], in experiment [13], in experiment [14], in experiment [15] and in experiment [16] was inactive.
On to `O=C(O)c1cn(C2CC2)c2cc(N3CCNCC3)c(F)cc2c1=O`, for which the call in experiment [1], in [2], in experiment [3], in [6], in [7] and in experiment [8] was inactive. The result in experiment [9], in experiment [10], in experiment [11], in [12], in experiment [13] and in [14] was inactive. The call in experiment [15] and in experiment [16] was inactive.
As for `C=C(C)C(=O)NCCCN(C)C`, the call in experiment [1], in [2], in experiment [3], in experiment [4], in experiment [5] and in experiment [6] was inactive. The molecule was classed as inactive in experiment [17], in experiment [7], in [8], in [9], in [10] and in experiment [11]. The call in [12], in [13], in experiment [14], in [15] and in [16] was inactive.
`COc1nc(C)nc(N)n1`: the molecule was classed as inactive in [1], in experiment [2], in [18], in experiment [3], in experiment [5] and in experiment [6]. For the same molecule, the molecule was called inactive in experiment [17], in experiment [8], in experiment [10], in experiment [11], in experiment [12] and in [13]. Further, the molecule was called inactive in experiment [14] and in experiment [15].
On to `CCCCCCCCCCN`, for which the molecule was classed as inactive in experiment [1], in experiment [2], in experiment [3], in [4], in experiment [5] and in [6]. Also, the result in [17], in experiment [19], in [7], in experiment [8], in experiment [10] and in experiment [11] was inactive. The outcome in experiment [12], in experiment [13], in [14], in [15] and in experiment [16] was inactive.
For `CCO[Si](CCCS)(OCC)OCC`, the molecule was classed as inactive in experiment [1], in experiment [18], in experiment [3], in [5], in experiment [6] and in experiment [17]. For the same molecule, the call in [8], in experiment [9], in experiment [10], in [11], in experiment [12] and in experiment [13] was inactive. The molecule was called inactive in experiment [15] and in [16]. In experiment [4], the AC50 is 28.4 µM (active).
Take `CC(=O)OCCOC(C)=O`: the result in [1], in experiment [18], in experiment [3], in [4], in experiment [5] and in [6] was inactive. In addition, the molecule was called inactive in [17], in experiment [19], in experiment [7], in experiment [10], in experiment [11] and in experiment [12]. For the same molecule, the call in experiment [13], in experiment [14], in experiment [15] and in experiment [16] was inactive. Moreover, in experiment [8], the AC50 was 82.2 µM (active).

Values taken from PubChem BioAssay (EPA / NIEHS).
